# From PubChem BioAssay (EPA / NIEHS)
# Active and inactive are the calls of the source. The calls were made as follows: active = hit-call score of the fitted dose curve at least 0.9, where 1 is the maximum; inactive = score below 0.9.
# Read-out: C-C motif chemokine 2 (Homo sapiens) (UniProt P13500)
# Assay: BSK_KF3CT_MCP1: BioMAP Diversity Plus: KF3CT Assay for Monocyte Chemoattractant Protein 1 (MCP1/CCL2) Biomarker Activity (AID 2283073)
# Details: primary human keratinocytes with fibroblasts; actives raise or lower the signal
# Outline: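 Human keratinocyte–foreskin fibroblast co-culture; MCP-1 measured by ELISA 24 h after dosing. Bidirectional fit vs DMSO; cytotoxicity tracked by SRB total protein in parallel cultures.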
Structure (SMILES),outcome,AC50
Cc1ccc(N)cc1,inactive,–
O=[N+]([O-])c1ccc(Oc2ccc(Cl)cc2Cl)cc1,inactive,–
CN(C)c1ccc(C(=O)c2ccc(N(C)C)cc2)cc1,inactive,–
CC(C)(C)C(O)(CCc1ccc(Cl)cc1)Cn1cncn1 (stereo unspecified),inactive,–
Nc1ccc(N=Nc2ccccc2)cc1,inactive,–
CCOC(=O)[C@]1(c2ccccc2)Oc2ccccc2[C@@H]1N,inactive,–
CO[C@@H]1[C@H](OC(=O)NC(=O)CCl)CC[C@]2(CO2)[C@H]1[C@@]1(C)O[C@@H]1CC=C(C)C,inactive,–
O=P(OCCCl)(OCCCl)OCCCl,inactive,–
O=C1CCCO1,inactive,–
CCN(CC)CCO,inactive,–
CCCCCOC(=O)c1ccccc1C(=O)OCCCCC,inactive,–
COc1cc(C=O)cc2c1[C@H](COC(N)=O)[C@]1(OC(C)=O)ON2C[C@H]2[C@@H]1N2C(C)=O,–,1.1 µM (active)
CC(C)(C)OOC(C)(C)CCC(C)(C)OOC(C)(C)C,inactive,–
CS(=O)(=O)NC(=O)c1cc(Oc2ccc(C(F)(F)F)cc2Cl)ccc1[N+](=O)[O-],inactive,–
OCCCl,inactive,–
[Cl-].[Cl-].[Hg+2],–,20 µM (active)
Clc1ccc(C(c2ccc(Cl)cc2)C(Cl)Cl)cc1,–,10.4 µM (active)
CCCCC(CC)COC(=O)c1ccc(C(=O)OCC(CC)CCCC)c(C(=O)OCC(CC)CCCC)c1 (stereo unspecified),inactive,–
N#CC(Br)Br,inactive,–
Cn1cc(-c2ccccc2)c(=O)c(-c2cccc(C(F)(F)F)c2)c1,inactive,–
O=C(N[C@H](c1ccccc1)[C@@H]1CN2CCC1CC2)c1c(Cl)ccc(C(F)(F)F)c1Cl,inactive,–
